# Only some compounds are listed: those with a hit (about 21% of all), similar ones and a draw of the others.
# TDP1 cell CPT: DT40-hTDP1 cell growth loss with CPT; chicken DT40 Tdp1-/-;hTDP1 cells + 20 nM CPT, ATP luminescence, 48 h; Potency, µM (series often up to 46.2 µM), for the others: top-dose activity change, negative = growth inhibition, actives largely listed as inhibitors; 420,000 compounds, 12% hits; AID 686979; note: potency is the fitted concentration of half-maximal effect; % is set by controls: 0 for no effect and ±100 for the full control effect; nearly all actives have a fitted effect of over 55% in size
#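 Chicken DT40 Tdp1-/- cells stably complemented with human TDP1 were seeded at 400 cells/well in medium containing 20 nM camptothecin, exposed to pin-transferred compounds, and grown at 37 °C for at least 48 hr. Viability was read as ATP luminescence.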
# ClpP mod: qHTS Assay for Activators of ClpP. 340,000 compounds, 1.9% hits. ATP-dependent Clp protease proteolytic subunit (Bacillus subtilis (strain 168)), P80244. AID 651965, 2013. purified B. subtilis ClpP, FRET peptide cleavage, 20 min. Potency, µM (series often up to 57.5 µM), for the others: top-dose activity change, negative = active; active = well fitted falling curve with a large enough effect; inconclusive = small, poorly fitted or top-dose-only effect; inactive = no such curve, though single readings can be large or run the other way; note: potency is the fitted concentration of half-maximal effect; the source files actives as falling curves though it sought activators and does not explain the sign; nearly all actives have a fitted effect of over 65% in size
# Target sequence (P80244 whole entry, looked up): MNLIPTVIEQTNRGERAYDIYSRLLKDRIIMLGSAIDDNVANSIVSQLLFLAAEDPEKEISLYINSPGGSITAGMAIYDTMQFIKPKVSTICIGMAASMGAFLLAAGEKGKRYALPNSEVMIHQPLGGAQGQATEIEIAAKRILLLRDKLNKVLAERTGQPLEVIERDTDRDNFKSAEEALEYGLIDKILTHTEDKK
#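 FRET quenching reversal measured ClpP activation: 10 microg/mL B. subtilis ClpP at pH 8 with the FRET-FV decapeptide, read at 430 nm after 320 nm excitation. The 20-min minus 0-min signal was scaled between DMSO/no-enzyme wells and ADEP (5.8 microM final).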
# DT40 TDP1 no CPT: qHTS for Inhibitors of human tyrosyl-DNA phosphodiesterase 1 (TDP1): qHTS in cells in absence of CPT; DT40 Tdp1-/- hTDP1 cells, no CPT, ATP luminescence, 48 h; Potency, µM (series often up to 46.2 µM), for the others: top-dose activity change, negative = growth inhibition, actives largely listed as inhibitors; 420,000 compounds, 15% hits; AID 686978, 2013; note: potency is the fitted concentration of half-maximal effect; % is set by controls: 0 for no effect and ±100 for the full control effect; nearly all actives have a fitted effect of over 55% in size
#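 Cells were dispensed at 400 per well, compounds added by pin tool, plates incubated ≥48 hr at 37 °C, then CellTiter-Glo added for 30 min at room temperature before luminescence reading. Line: DT40 Tdp1-/- complemented with hTDP1; camptothecin omitted.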
# DRD3 antagonist: D3 dopamine receptor (human) antagonism. P35462. D3R cells, DiscoveRx beta-arrestin luminescence, antagonist mode; stronger effect = lower value. max response, negative = inhibition, %. 360,000 compounds, 2.5% hits; in the data active = max response below about -50%; inconclusive = no clear call, values can overlap the other calls; note: % is set by controls: 0 for no effect and ±100 for the full control effect
# Target sequence (P35462 whole entry, looked up): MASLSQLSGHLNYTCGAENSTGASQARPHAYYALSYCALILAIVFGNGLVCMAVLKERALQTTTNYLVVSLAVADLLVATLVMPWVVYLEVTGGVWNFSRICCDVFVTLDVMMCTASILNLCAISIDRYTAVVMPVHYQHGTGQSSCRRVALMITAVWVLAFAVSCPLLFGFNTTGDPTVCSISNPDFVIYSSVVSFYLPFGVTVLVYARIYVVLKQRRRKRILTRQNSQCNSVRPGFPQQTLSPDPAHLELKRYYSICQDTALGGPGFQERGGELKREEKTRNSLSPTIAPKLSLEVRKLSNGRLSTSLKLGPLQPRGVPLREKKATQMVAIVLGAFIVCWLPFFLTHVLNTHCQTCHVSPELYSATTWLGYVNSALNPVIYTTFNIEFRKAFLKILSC
#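 Cells expressing the human receptor were seeded at 1500 cells/well, incubated overnight at 37 degrees C in 5% CO2, then exposed to library compounds with dopamine controls for 90 minutes at 37 degrees C before luminescent detection.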
# D3 ag: D3 dopamine receptor (human) agonism | AID 652048 | D3R DiscoveRx beta-arrestin cells, luminescence, 90 min | max activation, % | P35462 | 410,000 compounds, 0.58% hits; in the data active = max activation above about 30%; note: 0% is about no effect
#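 Agonist-mode cell screen: cells plated at 1500/well and incubated overnight at 37 °C, then exposed to library compounds for 90 min at 37 °C. Detection reagent was added for 30–60 min at room temperature, and luminescence was read.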
# IL1B secr inh: inflammasome signaling inhibition, IL-1 beta readout | THP-1 LPS/ATP IL-1B secretion, AlphaLISA, 16 h; stronger effect = lower value | activity change, % at 57.5 µM | 360,000 compounds, 4.7% hits | AID 743279; in the data active = activity change below about -50%; inconclusive = mostly about -30% to -49%; note: % is set by controls: 0 for no effect and ±100 for the full control effect
#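 THP-1 cells pretreated 1 hr with compounds (up to 57.5 uM final), then stimulated with LPS (250 ng/mL final) plus ATP (1.25 mM final); secreted IL-1B measured by AlphaLISA after 16 hr, decreased signal indicating inhibition.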
# * marks the source's active call; other numbers are inactive results; ? = inconclusive; / = no result given; [ ] = dose if it differs, or a comment. Unless noted, calls come from the whole dose curve; as a rule, active = well fitted inhibition curve with a large enough effect; inconclusive = small, poorly fitted or top-dose-only effect; inactive = flat fitted curve, though single readings scatter.
SMILES,TDP1 cell CPT,ClpP mod,DT40 TDP1 no CPT,DRD3 antagonist,D3 ag,IL1B secr inh
Nc1nc(-c2ccccc2)cn1/N=C/c1ccccc1,?,/,23.1µM*,-3.7,-4.3,?
O=C(Nc1cccnc1)c1ccc(NC(=O)c2ccco2)cc1,-16.2%,-2.4%,-14.3%,8.6,-2.1,-27.1
CN1CCC(N2CCN(C3CN(Cc4cn(Cc5cccc(C(F)(F)F)c5)nn4)S(=O)(=O)C3)CC2)CC1 (configuration not stated),-6.7%,-4.6%,-3.7%,-28.9,-3.9,-9.7
CCOc1ccc(CCN2C(=S)N([C@@H](CC(C)C)CN3CCC[C@@H]3CN3C(=S)NC[C@@H]3CC(C)C)C[C@@H]2CC(C)C)cc1,?,-0.8%,?,-13.8,-3.5,13.3
Cc1oc(-c2cccc(Cl)c2)nc1CSc1nnc(C)n2c1cc1occc12,-2.5%,?,0.5%,/,1.5,/
CC(C)c1ccc(NC(=O)c2cc(S(=O)(=O)NCc3ccccc3Cl)ccc2F)cc1,6.51µM*,-5.4%,9.2µM*,/,-5.6,/
CCc1nc2c(OCc3ccc(C(=O)N(C)C)cc3)cccn2c1N(C)C(=O)Nc1ccccc1OC,?,-1.4%,?,17.5,3.9,-5.3
CCCn1c(N)c(N(CCOC)C(=O)CSc2ccccc2)c(=O)[nH]c1=O,-10.3%,0.9%,20.1%,-2.3,4.0,31.7
COc1ccc(S(=O)(=O)Nc2cccc3ccc(O)cc23)cc1,6.51µM*,-0.1%,7.31µM*,11.8,2.5,33.8
O=C(NC1CCCCC1)Oc1ccccc1,17.4%,0.1%,-24.8%,6.2,6.2,-4.4
Cc1ccccc1Oc1cc(-n2ncc(Cl)c(Cl)c2=O)ncn1,0.651µM*,-2.5%,0.411µM*,-97.1*,-54.4,-105.6*
COc1cc(C2c3c(oc4ccc(C)cc4c3=O)C(=O)N2Cc2ccccc2)ccc1O (configuration not stated),0.0%,-1.6%,-0.4%,/,-9.3,/
CC1=C(C(=O)Nc2ccc(C)cc2C)C(c2ccc([N+](=O)[O-])cc2)n2ncc(C(=O)Nc3ccc(F)cc3)c2N1 (configuration not stated),8.2µM*,2.3%,8.2µM*,/,4.1,/
COc1cccc(CC(NC(C)=O)C(=O)NC2CCN(c3nc(C)cc(C)c3C#N)CC2)c1OC (configuration not stated),-17.3%,28.2µM*,?,6.9,-4.4,-8.8
Cc1ccn2c(C(=O)N/N=C\c3cccs3)c(C)nc2c1,-11.1%,0.6%,-19.9%,-16.5,24.9,17.6
Cc1nn(CCCC(=O)NCCc2ccc(Cl)cc2)c(=O)c2nn(-c3ccccc3)c(C)c12,?,-5.1%,?,12.3,-0.9,-7.9
C=CCOc1ccc2c(c1)CCC1C2CCC2(C)C(O)C(O)CC12 (configuration not stated),?,1.6%,?,6.8,7.3,-74.5*
CCOC(=O)c1cccc(NC(=O)C(C)n2nc(C)c3c(C)n(-c4ccccc4)nc3c2=O)c1 (configuration not stated),?,-6.6%,?,/,1.4,/
O=C(CCl)NCCNC(=O)c1cc(OCC(F)(F)F)ccc1OCC(F)(F)F,?,/,?,9.7,4.6,-60.2*
CC(C)[C@H]1c2ccc(F)cc2CC[C@@]1(CCN(C)CCCc1nc2ccccc2[nH]1)OC(=O)C1CC1,5.01µM*,3.0%,4.47µM*,/,/,/
CCN(CC)c1ccc(/C=C2/SC(=O)N(C(C)C)C2=O)o1,-91.0%,/,2.31µM*,-91.4*,-6.8,-94.4*
COc1cc(-c2cc(C)c3c(OC)ccc(OC)c3n2)cc2c1OCCN(C(=O)Cn1nc(C)cc1C)C2,1.4%[9.04 µM],/,-29.8%,/,/,/
O=C(c1ccc(OC2CCN(CCc3ccccc3)CC2)cc1)N1CCCC(O)C1 (configuration not stated),24.0%,/,-25.0%,-7.6,-10.9,0.7
COc1ccc(NC(=O)C2Cc3c(-c4ccc(Cl)cc4)ccnc3O2)cc1OC (configuration not stated),?,-1.9%,18.4µM*,15.5,4.2,-16.3
O=C(Nc1ccc(F)c(Cl)c1)N1CC=C(c2c[nH]c3ccccc23)CC1,23.1µM*,-19.5%,16.4µM*,/,1.7,/
SMILES,TDP1 cell CPT,ClpP mod,DT40 TDP1 no CPT,DRD3 antagonist,D3 ag,IL1B secr inh
COC(=O)c1ccc2c(c1)C(C)(C)C(/C=C/c1ccc(O)cc1)=[N+]2C,2.51µM*,-16.1%,2.82µM*,?,-50.8,-91.7*
CCN(CC)C(=O)C1=C(C)N(CCCOC)C(=O)C(CC(=O)NCCc2ccccn2)C1 (configuration not stated),4.1%,-3.0%,4.6%,22.0,2.0,25.4
COc1cc2c(cc1OC)CN(CCOc1ccc(Br)cc1)CC2,?,-3.5%,?,-99.8*,-1.6,-9.7
CCCCN(Cc1cc2cc(OC)ccc2[nH]c1=O)C(=O)c1ccco1,?,31.6µM*,?,30.4,10.4,18.8
CN(C)Cc1c(C(=O)Nc2ccccc2)[nH]c2ccccc12,?,193.0%,?,-57.3*,-45.2,27.8
Cc1ccccc1C(=O)N1CCN(c2ccc(NC(=O)c3ccco3)cc2Cl)CC1,14.6µM*,-0.1%,9.2µM*,5.3,0.5,-88.9*
O=C(CC12CC3CC(CC(C3)C1)C2)NCC(c1ccc(F)cc1)N1CCOCC1 (configuration not stated),25.9µM*,/,?,-26.5,-5.9,6.3
Cc1ccc2c(CC(=O)N3CCOc4ccc(CN5C[C@@H](C)O[C@@H](C)C5)cc4C3)cc(=O)oc2c1,21.1%[9.04 µM],/,-14.5%,/,/,/
FC(F)(F)c1ccc2c(c1)ncc1c(-c3ccccc3)nn(-c3ccccc3)c12,-0.2%,-0.2%,1.5%,/,-4.5,/
O=S(=O)(c1ccc(Cl)cc1)N1CCN(c2nc(C(F)(F)F)nc3ccccc23)CC1,?,-0.8%,?,13.9,-1.3,6.9
C=CCN(CC=C)S(=O)(=O)c1ccc(NC(=S)NC(=O)Cc2ccc(OC)cc2)cc1,?,-2.2%,20.6µM*,?,-40.7,7.7
O=C(CNS(=O)(=O)c1ccccc1)NCC(=O)OCc1ccc(Br)cc1,20.6µM*,1.0%,?,-5.9,-0.7,8.0
Cc1cccc2cc(COC(=O)c3ccccc3)c(=O)[nH]c12,-9.8%,-1.6%,-17.5%,-51.4*,-10.2,5.4
O=C(CCl)Nc1cccc(Oc2ccccc2)c1,3.26µM*,/,2.91µM*,-18.2,-9.4,-106.2*
